Laboratory results from PubChem BioAssay AID1159580 (chemical genetic matrix, 2015).
Several values for one entry are separate records, joined by “and”; a condition that tells them apart may be missing. Equal values may be shown once. About 2,000 (36%) of roughly 5,500 compounds were called active. Inconclusive results (about 18%) are left out. The list shows a part of the results. A number with no mark means an inactive call. No stated cut-off is given here; in the data, active means normalized growth mostly below about 0.91 (no sharp cut-off); inconclusive means no clear call, values can overlap the other calls; inactive means mostly above about 0.92.

Assay: chemical genetic growth profiling, strain panel (AID 1159580);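 further: tested at 20 µM; growth read once vehicle control cultures reached saturation at 30 °C; 1 = growth at the plate median or of vehicle wells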
Settings: growth OD
[1] = S. cerevisiae deletion strains, locus YBR229C, strain ROT2, stronger effect = lower value
[2] = S. cerevisiae deletion strains, locus YDL101C, strain DUN1, stronger effect = lower value
[3] = S. cerevisiae deletion strains, locus YDL134C, strain PPH21, stronger effect = lower value
[4] = S. cerevisiae deletion strains, locus YDR150W, strain NUM1, stronger effect = lower value
[5] = S. cerevisiae deletion strains, locus YEL061C, strain CIN8, stronger effect = lower value
[6] = S. cerevisiae deletion strains, locus YGR078C, strain PAC10, stronger effect = lower value
[7] = S. cerevisiae deletion strains, locus YHR030C, strain SLT2, stronger effect = lower value
[8] = S. cerevisiae deletion strains, locus YJR043C, strain POL32, stronger effect = lower value
[9] = S. cerevisiae deletion strains, locus YJR075W, strain HOC1, stronger effect = lower value
[10] = S. cerevisiae deletion strains, locus YLR039C, strain RIC1, stronger effect = lower value
[11] = S. cerevisiae deletion strains, locus YLR262C, strain YPT6, stronger effect = lower value
[12] = S. cerevisiae deletion strains, locus YMR263W, strain SAP30, stronger effect = lower value
[13] = S. cerevisiae deletion strains, locus YMR307W, strain GAS1, stronger effect = lower value
[14] = S. cerevisiae deletion strains, locus YNL128W, strain TEP1, stronger effect = lower value
[15] = S. cerevisiae deletion strains, locus YNL322C, strain KRE1, stronger effect = lower value
[16] = S. cerevisiae deletion strains, locus YPL055C, strain LGE1, stronger effect = lower value
[17] = S. cerevisiae deletion strains, locus YPL241C, strain CIN2, stronger effect = lower value
[18] = S. cerevisiae strains, strain wild type, stronger effect = lower value
[19] = S. cerevisiae deletion strains, locus YAL013W, strain DEP1, stronger effect = lower value
[20] = S. cerevisiae deletion strains, locus YHR087W, strain rtc3, stronger effect = lower value
[21] = S. cerevisiae deletion strains, locus YLR058C, strain SHM2 (second series), stronger effect = lower value
[22] = S. cerevisiae deletion strains, locus YLR085C, strain ARP6, stronger effect = lower value
[23] = S. cerevisiae deletion strains, locus YML094W, strain GIM5, stronger effect = lower value
[24] = S. cerevisiae deletion strains, locus YMR219W, strain ESC1, stronger effect = lower value
[25] = S. cerevisiae deletion strains, locus YNL153C, strain GIM3, stronger effect = lower value
[26] = S. cerevisiae deletion strains, locus YNL298W, strain CLA4 (second series), stronger effect = lower value
[27] = S. cerevisiae deletion strains, locus YNR030W, strain Alg12, stronger effect = lower value
[28] = S. cerevisiae deletion strains, locus YPR135W, strain CTF4, stronger effect = lower value

NCCNC(=O)c1ccc(Cl)cc1
normalized growth (S. cerevisiae deletion strains, locus YAL040C, strain CLN3, stronger effect = lower value): 1.07
normalized growth (S. cerevisiae deletion strains, locus YBR021W, strain FUR4, stronger effect = lower value): 0.997
normalized growth [1]: 0.994
normalized growth (S. cerevisiae deletion strains, locus YCL029C, strain bik1, stronger effect = lower value): 0.986
normalized growth (S. cerevisiae deletion strains, locus YCL061C, strain MRC1 (second series), stronger effect = lower value): 0.997
normalized growth (S. cerevisiae deletion strains, locus YDL035C, strain GPR1, stronger effect = lower value): 0.997
normalized growth (S. cerevisiae deletion strains, locus YDL074C, strain BRE1, stronger effect = lower value): 1.05
normalized growth [2]: 0.994
normalized growth [3]: 0.98
normalized growth (S. cerevisiae deletion strains, locus YDL185W, strain tfp1, stronger effect = lower value): 0.984
normalized growth (S. cerevisiae deletion strains, locus YDL192W, strain arf1, stronger effect = lower value): 0.973
normalized growth (S. cerevisiae deletion strains, locus YDR101C, strain arx1, stronger effect = lower value): 1.03
normalized growth [4]: 0.998 and 0.995
normalized growth (S. cerevisiae deletion strains, locus YDR162C, strain NBP2, stronger effect = lower value): 0.984
normalized growth (S. cerevisiae deletion strains, locus YDR318W, strain mcm21, stronger effect = lower value): 0.987
normalized growth (S. cerevisiae deletion strains, locus YDR363W, strain ESC2, stronger effect = lower value): 1.01
normalized growth (S. cerevisiae deletion strains, locus YDR388W, stronger effect = lower value): 0.98
normalized growth (S. cerevisiae deletion strains, locus YDR502C, strain sam2, stronger effect = lower value): 1
normalized growth [5]: 0.99
normalized growth (S. cerevisiae deletion strains, locus YER002W, strain NOP16, stronger effect = lower value): 1.02
normalized growth (S. cerevisiae deletion strains, locus YER110C, stronger effect = lower value): 0.959
normalized growth (S. cerevisiae deletion strains, locus YER155C, strain BEM2, stronger effect = lower value): 0.999
normalized growth (S. cerevisiae deletion strains, locus YER167W, strain BCK2, stronger effect = lower value): 0.99
normalized growth (S. cerevisiae deletion strains, locus YGL078C, strain dbp3, stronger effect = lower value): 0.961
normalized growth (S. cerevisiae deletion strains, locus YGL086W, strain mad1, stronger effect = lower value): 1.01
normalized growth (S. cerevisiae deletion strains, locus YGL248W, strain PDE1, stronger effect = lower value): 0.996
normalized growth [6]: 1.03 and 0.988
normalized growth (S. cerevisiae deletion strains, locus YGR135W, strain pre9, stronger effect = lower value): 0.948
normalized growth (S. cerevisiae deletion strains, locus YGR252W, strain gcn5, stronger effect = lower value): 0.931
normalized growth [7]: 0.987
normalized growth (S. cerevisiae deletion strains, locus YHR079C, strain IRE1 (second series), stronger effect = lower value): 0.991
normalized growth (S. cerevisiae deletion strains, locus YHR094C, strain hxt1, stronger effect = lower value): 0.986
normalized growth (S. cerevisiae deletion strains, locus YHR129C, strain ARP1, stronger effect = lower value): 0.998
normalized growth (S. cerevisiae deletion strains, locus YHR200W, strain rpn10, stronger effect = lower value): 0.983
normalized growth (S. cerevisiae deletion strains, locus YIL066C, strain RNR3, stronger effect = lower value): 0.998
normalized growth (S. cerevisiae deletion strains, locus YIL073C, strain SPO22, stronger effect = lower value): 0.94
normalized growth (S. cerevisiae deletion strains, locus YIL125W, strain kgd1, stronger effect = lower value): 0.988
normalized growth (S. cerevisiae deletion strains, locus YIR030C, strain dcg1, stronger effect = lower value): 0.982
normalized growth (S. cerevisiae deletion strains, locus YJL095W, strain BCK1, stronger effect = lower value): 1.02
normalized growth (S. cerevisiae deletion strains, locus YJL134W, strain LCB3, stronger effect = lower value): 0.991
normalized growth (S. cerevisiae deletion strains, locus YJL168C, strain set2, stronger effect = lower value): 0.984
normalized growth (S. cerevisiae deletion strains, locus YJL187C, strain SWE1 (second series), stronger effect = lower value): 1
normalized growth [8]: 1.02
normalized growth [9]: 0.999
normalized growth (S. cerevisiae deletion strains, locus YKL009W, strain mrt4, stronger effect = lower value): 0.969
normalized growth (S. cerevisiae deletion strains, locus YKL068W, stronger effect = lower value): 0.989
normalized growth (S. cerevisiae deletion strains, locus YKL085W, strain MDH1 (second series), stronger effect = lower value): 1
normalized growth (S. cerevisiae deletion strains, locus YKL085W, strain MDH1, stronger effect = lower value): 1
normalized growth (S. cerevisiae deletion strains, locus YKL190W, strain CNB1, stronger effect = lower value): 0.998
normalized growth (S. cerevisiae deletion strains, locus YKR001C, strain vps1, stronger effect = lower value): 0.993
normalized growth [10]: 1.04
normalized growth (S. cerevisiae deletion strains, locus YLR058C, strain SHM2, stronger effect = lower value): 0.988
normalized growth (S. cerevisiae deletion strains, locus YLR102C, strain apc9, stronger effect = lower value): 0.976
normalized growth [11]: 0.996
normalized growth (S. cerevisiae deletion strains, locus YLR268W, strain sec22, stronger effect = lower value): 0.992
normalized growth (S. cerevisiae deletion strains, locus YLR330W, strain CHS5, stronger effect = lower value): 0.999
normalized growth (S. cerevisiae deletion strains, locus YLR342W, strain FKS1 (second series), stronger effect = lower value): 0.984
normalized growth (S. cerevisiae deletion strains, locus YLR371W, strain rom2, stronger effect = lower value): 0.991
normalized growth (S. cerevisiae deletion strains, locus YLR418C, strain cdc73, stronger effect = lower value): 0.975
normalized growth (S. cerevisiae deletion strains, locus YML016C, strain PPZ1, stronger effect = lower value): 0.991
normalized growth (S. cerevisiae deletion strains, locus YML032C, strain rad52, stronger effect = lower value): 0.984
normalized growth (S. cerevisiae deletion strains, locus YML124C, strain tub3, stronger effect = lower value): 0.99
normalized growth (S. cerevisiae deletion strains, locus YMR078C, strain ctf18, stronger effect = lower value): 0.967
normalized growth (S. cerevisiae deletion strains, locus YMR223W, strain ubp8, stronger effect = lower value): 0.958
normalized growth [12]: 1.01 and 0.997
normalized growth [13]: 0.984 and 0.965
normalized growth (S. cerevisiae deletion strains, locus YNL067W, strain RPL9B, stronger effect = lower value): 1.01
normalized growth [14]: 0.984 and 0.991
normalized growth (S. cerevisiae deletion strains, locus YNL175C, strain NOP13, stronger effect = lower value): 0.99
normalized growth (S. cerevisiae deletion strains, locus YNL197C, strain WHI3, stronger effect = lower value): 0.992
normalized growth (S. cerevisiae deletion strains, locus YNL224C, strain SQS1, stronger effect = lower value): 0.999
normalized growth (S. cerevisiae deletion strains, locus YNL233W, strain BNI4, stronger effect = lower value): 1.02
normalized growth (S. cerevisiae deletion strains, locus YNL250W, strain rad50, stronger effect = lower value): 0.942
normalized growth (S. cerevisiae deletion strains, locus YNL271C, strain bni1, stronger effect = lower value): 0.983
normalized growth (S. cerevisiae deletion strains, locus YNL298W, strain CLA4, stronger effect = lower value): 0.96
normalized growth (S. cerevisiae deletion strains, locus YNL307C, strain MCK1, stronger effect = lower value): 0.981
normalized growth [15]: 1.01
normalized growth (S. cerevisiae deletion strains, locus YNR052C, strain pop2, stronger effect = lower value): 0.974
normalized growth (S. cerevisiae deletion strains, locus YOL006C, strain TOP1, stronger effect = lower value): 1.08
normalized growth (S. cerevisiae deletion strains, locus YOL012C, strain htz1): 1.91
normalized growth (S. cerevisiae deletion strains, locus YOL147C, strain pex11, stronger effect = lower value): 0.985
normalized growth (S. cerevisiae deletion strains, locus YOR061W, strain CKA2, stronger effect = lower value): 0.992
normalized growth (S. cerevisiae deletion strains, locus YOR069W, strain VPS5, stronger effect = lower value): 0.984
normalized growth (S. cerevisiae deletion strains, locus YOR083W, strain WHI5 (second series), stronger effect = lower value): 0.99
normalized growth (S. cerevisiae deletion strains, locus YOR136W, strain idh2, stronger effect = lower value): 0.993
normalized growth (S. cerevisiae deletion strains, locus YOR144C, strain elg1, stronger effect = lower value): 0.983
normalized growth (S. cerevisiae deletion strains, locus YOR184W, strain ser1, stronger effect = lower value): 0.968
normalized growth (S. cerevisiae deletion strains, locus YOR316C, strain cot1, stronger effect = lower value): 0.981
normalized growth [16]: 1.01
normalized growth [17]: 0.997
normalized growth (S. cerevisiae deletion strains, locus YPR119W, strain clb2, stronger effect = lower value): 0.977
normalized growth (S. cerevisiae deletion strains, locus YPR141C, strain kar3, stronger effect = lower value): 0.978
normalized growth (S. cerevisiae deletion strains, locus YPR163C, strain tif3, stronger effect = lower value): 0.987
normalized growth (S. cerevisiae deletion strains, locus YPR167C, strain met16, stronger effect = lower value): 0.973
normalized growth (S. cerevisiae deletion strains, strain wtn01, stronger effect = lower value): 0.968
normalized growth [18]: 0.998

O=C(NCCSCc1ccc(Cl)cc1)c1ccc(Cl)cc1
normalized growth [19]: 0.941
normalized growth [1]: 0.919 (active)
normalized growth [2]: 0.915
normalized growth [4]: 0.925
normalized growth [5]: 1.02
normalized growth [6]: 0.902 (active)
normalized growth [7]: 0.0946 (active)
normalized growth [20]: 0.903 (active)
normalized growth (S. cerevisiae deletion strains, locus YJL187C, strain SWE1, stronger effect = lower value): 0.897 (active)
normalized growth [8]: 0.948
normalized growth [9]: 0.954
normalized growth [10]: 1.09
normalized growth [21]: 0.972
normalized growth [22]: 0.724 (active)
normalized growth [11]: 1.01
normalized growth [23]: 0.881
normalized growth [24]: 0.932 (active)
normalized growth [12]: 0.954
normalized growth [13]: 0.849
normalized growth [14]: 0.965
normalized growth [25]: 0.907 (active)
normalized growth [26]: 0.684 (active)
normalized growth [15]: 0.961
normalized growth [27]: 0.936
normalized growth [16]: 0.893
normalized growth [17]: 1.03
normalized growth [28]: 1.07
normalized growth [18]: 0.887 (active)

CCCCNC(=O)NCCSCc1ccco1
normalized growth [19]: 1.01
normalized growth [1]: 0.986
normalized growth [2]: 0.982
normalized growth [3]: 0.993
normalized growth [4]: 1
normalized growth [5]: 0.98
normalized growth [6]: 0.994
normalized growth [7]: 1.02
normalized growth [20]: 0.99
normalized growth [8]: 1.01
normalized growth [9]: 1.01
normalized growth [10]: 1
normalized growth [21]: 0.991
normalized growth [22]: 0.943
normalized growth [11]: 1.02
normalized growth [23]: 0.988
normalized growth [24]: 0.989
normalized growth [12]: 0.996
normalized growth [14]: 0.987
normalized growth [25]: 1.01
normalized growth [26]: 0.984
normalized growth [15]: 0.99
normalized growth [27]: 0.998
normalized growth [16]: 1
normalized growth [17]: 0.988
normalized growth [28]: 1.05
normalized growth [18]: 0.98
